Screen size: about 5,600 compounds; about 390 (7%) showed an effect of 50% or more. The entries come from a sample that favours strong results as a whole.
Target: T1, Protein deacetylase HDAC6 (Homo sapiens) (UniProt Q9UBN7)
T1 sequence (whole entry): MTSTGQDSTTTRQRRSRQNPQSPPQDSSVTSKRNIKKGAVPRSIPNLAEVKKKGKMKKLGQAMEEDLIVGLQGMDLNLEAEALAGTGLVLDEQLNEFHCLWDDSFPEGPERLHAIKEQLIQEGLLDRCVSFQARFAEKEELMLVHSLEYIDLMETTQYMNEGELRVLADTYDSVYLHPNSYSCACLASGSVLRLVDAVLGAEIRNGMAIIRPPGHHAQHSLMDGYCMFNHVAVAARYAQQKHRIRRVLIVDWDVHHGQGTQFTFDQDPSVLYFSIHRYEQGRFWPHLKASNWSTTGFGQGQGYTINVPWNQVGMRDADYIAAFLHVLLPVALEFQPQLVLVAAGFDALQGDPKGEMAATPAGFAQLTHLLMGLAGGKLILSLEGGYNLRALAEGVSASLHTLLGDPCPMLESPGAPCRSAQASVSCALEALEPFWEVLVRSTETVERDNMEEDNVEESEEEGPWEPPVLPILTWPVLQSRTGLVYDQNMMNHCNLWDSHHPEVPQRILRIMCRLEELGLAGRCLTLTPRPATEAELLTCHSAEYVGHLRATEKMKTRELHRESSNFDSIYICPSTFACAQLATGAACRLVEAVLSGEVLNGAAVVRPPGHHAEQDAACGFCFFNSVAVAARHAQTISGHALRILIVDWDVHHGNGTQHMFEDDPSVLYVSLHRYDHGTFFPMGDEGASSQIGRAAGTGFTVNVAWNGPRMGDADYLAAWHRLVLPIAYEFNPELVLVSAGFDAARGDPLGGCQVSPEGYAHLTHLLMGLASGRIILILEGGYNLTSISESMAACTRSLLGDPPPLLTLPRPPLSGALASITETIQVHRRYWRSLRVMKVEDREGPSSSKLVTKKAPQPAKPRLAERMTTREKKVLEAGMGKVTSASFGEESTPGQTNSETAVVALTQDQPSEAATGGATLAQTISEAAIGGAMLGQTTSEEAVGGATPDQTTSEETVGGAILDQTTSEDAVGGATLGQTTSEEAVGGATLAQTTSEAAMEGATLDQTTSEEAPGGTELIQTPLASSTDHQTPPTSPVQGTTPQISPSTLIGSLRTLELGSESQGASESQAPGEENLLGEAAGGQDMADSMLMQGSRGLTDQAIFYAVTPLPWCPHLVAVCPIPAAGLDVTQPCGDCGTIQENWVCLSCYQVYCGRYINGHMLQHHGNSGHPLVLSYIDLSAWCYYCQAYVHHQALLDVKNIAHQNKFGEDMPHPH
Conditions: at 10 µM

SMILES | inhibition
CCOc1cc(/C=C2/C(=O)N(c3ccccc3)N=C2C)cc(Cl)c1OCC(=O)OC | 101%
O=C(O)CNC(=O)c1c(O)c2ccccc2n(Cc2ccccc2)c1=O | 81.7%
Cc1c(N)cccc1Cn1ccc(OCCc2cccs2)cc1=O | -7.53%
CO/N=C(\C(=O)N[C@@H]1C(=O)N2C(C(=O)O)=C(CSc3nc(C)c(CC(=O)O)s3)CS[C@H]12)c1csc(N)n1 | 2.2%
C[N+]1(CC2CC2)[C@@H]2C[C@@H](OC(=O)[C@H](CO)c3ccccc3)C[C@H]1[C@@H]1O[C@@H]12 (some centres not stated) | -9.14%
O=C(Nc1ccccc1C(=O)Nc1ccc(CCO)cc1)c1ccc([N+](=O)[O-])cc1 | 78.3%
CC(C)(C)C(=O)NCCCC(=O)O | 0.18%
CCNC(=O)[C@@H]1CCCN1C(=O)[C@H](CCCNC(=N)N)NC(=O)[C@H](CC(C)C)NC(=O)[C@@H](C)NC(=O)[C@H](Cc1ccc(O)cc1)NC(=O)[C@H](CO)NC(=O)[C@H](Cc1c[nH]c2ccccc12)NC(=O)[C@H](Cc1cnc[nH]1)NC(=O)[C@@H]1CCC(=O)N1 | 41.1%
Cc1nc(Cn2cnc3c2c(=O)n(C)c(=O)n3C)no1 | 24.3%
CCC(=O)c1ccc(OCC(O)CN2CCN(c3ccccc3)CC2)cc1 (configuration not stated) | 19.9%
COc1ccc(N(C(=O)Oc2c(C)cccc2C)c2ccnc(Nc3ccc(N4CCN(C)CC4)cc3)n2)c(OC)c1 | 102%
CC(C)(C)c1ccc(O)cc1 | 17.6%
NC(=O)CN1C=CCC(C(N)=O)=C1 | -1.44%
CS(=O)(=O)c1ccc(Cn2c3c(c4cc(F)cc(F)c42)CCCC3CC(=O)O)cc1 (configuration not stated) | -7.09%
CO[C@@H](C(=O)N1Cc2[nH]nc(NC(=O)c3ccc(N4CCN(C)CC4)cc3)c2C1)c1ccccc1 | 21.1%
CCOC(=O)[C@@H](C)Oc1ccc(Oc2nc3ccc(Cl)cc3o2)cc1 | 14.5%
N[C@@H](CSCCCO)C(=O)O | 24.6%
CCOC(=O)[C@H](Cc1ccc([N+](=O)[O-])cc1)NC(=O)c1ccccc1 | 14.4%
Nc1ncnc2c1ncn2[C@@H]1O[C@H](COP(=O)(O)OP(=O)(O)OP(=O)(O)O)[C@@H](O)[C@H]1O | -7.9%

SMILES | inhibition
N#Cc1ccc(N2N=C3c4ccc(C(=O)O)cc4CC[C@@H]3[C@@H]2C2CCCC2)cc1Cl | 20.4%
O=c1[nH]c2ccccc2c(=O)n1CCCN1CCN(c2ccccc2)CC1 | 8.65%
C[C@]12CC[C@H]3C(=CCc4cc(O)ccc43)[C@@H]1CCC2=O | 53.8%
CC1=C(O)C(=O)[C@@H]2O[C@@H]2C1=O | -8.14%
CC(=O)N[C@H](C=O)[C@@H](O)[C@H](O)[C@H](O)CO | 19.4%
O=C1c2ccccc2C(=O)c2ccccc21 | 44.4%
CN1CCN(Cc2ccc(Nc3ncc(Cl)c(Nc4ccccc4S(=O)(=O)N(C)C)n3)cc2)CC1 | 5.09%
CN[C@@H]1Cc2cccc3[nH]c(=O)n(c23)C1 | 4.82%
O=C(O[C@H]1[C@H](OC(=O)c2cccnc2)[C@@H](OC(=O)c2cccnc2)[C@H](OC(=O)c2cccnc2)[C@@H](OC(=O)c2cccnc2)[C@H]1OC(=O)c1cccnc1)c1cccnc1 | -5.99%
CCCCCCCCCC(=O)OCCN1CCN(CCCN2c3ccccc3Sc3ccc(C(F)(F)F)cc32)CC1 | 1.38%
COC(=O)[C@H](CC(C)C)NC(=O)[C@H](N)CC(C)C | 10.2%
COc1cccc2c1C(=O)c1c(O)c3c(c(O)c1C2=O)C[C@@](O)(/C(CO)=N/NC(=O)CCCCCN1C(=O)C=CC1=O)C[C@@H]3O[C@H]1C[C@H](N)[C@H](O)[C@H](C)O1 | 26.7%
COc1ncc(-c2ccc3c(Nc4cc(Oc5cc(F)cc(F)c5)cc(C(=O)O)c4)c(S(=O)(=O)NC4CC4)cnc3c2)c(OC)n1 | 12.8%
CC(C)Nc1nc2cc(Cl)c(Cl)cc2n1[C@H]1O[C@@H](CO)[C@H](O)[C@@H]1O | 82.2%
Cc1[nH]c(/C=C2\C(=O)Nc3cc(-c4ccccc4)ccc32)c(C)c1CCC(=O)O | 95.2%
CC1(C)CCC(C)(C)c2cc(Cn3cccn3)c(/C=C/c3ccc(C(=O)O)cc3)cc21 | -7.51%
O=C(N[C@H]1CN2CCC1CC2)c1c[nH]c2ccsc2c1=O | 10.3%
Cc1cc(O)c2c(c1)C(=O)c1cc(O)cc(O)c1C2=O | 99.6%
C=CCN1CC[C@]23c4c5ccc(O)c4O[C@H]2[C@@H](OCCOCCOCCOCCOCCOCCOCCOC)CC[C@@]3(O)[C@H]1C5 | 3.73%

SMILES | inhibition
N#[N+]/C=C(\[O-])CC[C@H](N)C(=O)O | 28.2%
COc1cc(OCc2cccc(-c3ccccc3)c2C)cc(OC)c1CN1CCCC[C@H]1C(=O)O | 64.2%
Cc1ccc(NCCCc2ccccc2)c(N)c1 | 78.2%
Nc1nc(F)nc2c1ncn2[C@@H]1O[C@H](COP(=O)(O)O)[C@@H](O)[C@@H]1O | -4.37%
CCOc1nc2c(N)ncnc2n1CC | 7.36%
COC(=O)[C@H](Cc1ccc([N+](=O)[O-])cc1)NC(=O)c1cccc2ccccc12 | 10.5%
O=S(=O)(O)c1ccc(O)cc1 | 4.16%
COc1cc2c(cc1OC)CN(C(=O)/C=C/c1c(-c3ccccc3)n(C)c3ncccc13)CC2 | 33.3%
O=C(COc1cccc2c(=O)[nH]ccc12)c1ccccc1 | 65.9%
Oc1ccccc1 | 7.92%
N[C@@H](CC(=O)N1CCn2c(nnc2C(F)(F)F)C1)Cc1n[nH]c2c(F)c(F)ccc12 | 18.7%
CCN1C[C@H](C)n2c(c(O)c3c(=O)n(Cc4ccc(F)c(Cl)c4)nc(C(=O)NC)c32)C1=O | 19.2%
CC(=O)O[C@]1(C(C)=O)CC[C@H]2[C@@H]3C=CC4=CC(=O)CC[C@]4(C)[C@H]3CC[C@@]21C | 31.5%
CN(C)/N=N/c1ccc(C(=O)O)cc1 | 26.9%
CNC(=O)c1ccccc1Nc1nc(Nc2ccc3c(c2OC)CCC[C@H](N2CCN(CCO)CC2)C3)ncc1Cl | 11.5%
c1ccc(OCc2ccc(CCCN3CCOCC3)cc2)cc1 | 45%
CC(C)OC(=O)N[C@H]1Cc2c(n(Cc3ccccn3)c3ccc(C#N)cc23)C1 | -8.91%
c1ccc(-c2cnn3cc(-c4ccc(OCCN5CCOCC5)cc4)cnc23)cc1 | 92.3%
CCCOC(=O)c1ccccc1 | 8.38%

From ChEMBL document CHEMBL4808148, “HDAC6 screening dataset using tau-based substrate in an enzymatic assay yields selective inhibitors and activators” (2021)
